proKLK7 act – proKLK7 zymogen activators, primary screen, biochemical, fluorescence intensity | activation, % at 7 µM | purified proKLK7, EDANS-DABCYL substrate fluorescence; 100% is mature enzyme control, 0% vehicle | Kallikrein-7 (Homo sapiens), P49862 | 370,000 tested, 0.9% active;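 active means activation above the mean of all tested compounds plus 3 SD, computed per campaign excluding outliers beyond control limits, cut at about 13% in these data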
ADAM10 inh – human ADAM10 inhibitors, primary screen, biochemical, QFRET, HTS; Disintegrin and metalloproteinase domain-containing protein 10 (Homo sapiens), O14672; recombinant ADAM10, EDANS/DABCYL FRET peptide cleavage, 3 h; inhibition, % at 7 µM; 370,000 tested, 0.62% active;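 active means inhibition above a per-campaign cutoff equal to the mean of compounds falling between control-based bounds plus 3 SD, cut at about 20% in these data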;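 further: 0% = DMSO wells while the 100% control is not disclosed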
ADAM17 inh – ADAM17 inhibitors, primary screen, biochemical, QFRET | inhibition, % at 6.95 µM | 370,000 tested, 0.83% active | recombinant ADAM17, EDANS/DABCYL FRET peptide cleavage;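 active means inhibition above the mean of compounds lying between control limits plus 3 SD, set per campaign, cut at about 8.5% in these data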;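 further: 0% = DMSO-only wells as the low control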
Target sequence (P78536 215-824 limits assumed): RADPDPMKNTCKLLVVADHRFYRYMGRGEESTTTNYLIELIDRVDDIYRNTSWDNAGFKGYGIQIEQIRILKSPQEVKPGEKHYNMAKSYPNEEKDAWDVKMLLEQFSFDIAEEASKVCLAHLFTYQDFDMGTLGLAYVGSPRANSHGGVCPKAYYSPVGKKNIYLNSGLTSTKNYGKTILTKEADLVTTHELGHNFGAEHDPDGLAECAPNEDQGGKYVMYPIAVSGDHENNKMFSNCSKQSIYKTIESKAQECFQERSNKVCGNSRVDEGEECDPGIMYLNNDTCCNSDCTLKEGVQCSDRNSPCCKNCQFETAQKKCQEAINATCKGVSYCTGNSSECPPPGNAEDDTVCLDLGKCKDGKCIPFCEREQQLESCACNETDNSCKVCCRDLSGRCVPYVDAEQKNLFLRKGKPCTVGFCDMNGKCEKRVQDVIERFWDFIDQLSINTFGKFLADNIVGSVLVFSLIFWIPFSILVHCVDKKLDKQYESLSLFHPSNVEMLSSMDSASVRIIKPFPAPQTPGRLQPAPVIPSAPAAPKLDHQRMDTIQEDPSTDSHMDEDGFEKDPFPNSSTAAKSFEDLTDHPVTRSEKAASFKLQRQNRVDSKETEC
PLC-beta3 inh – human PLC-beta3 inhibitors, primary screen, biochemical, fluorescence. Purified PLC-beta3, fluorogenic substrate. inhibition, % at 12.2 µM. 370,000 tested, 0.18% active. AID 720704, 2013; in the data active means inhibition above about 11%;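 further: 0% = median of compound wells on plate and 100% = full blocker control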
PLC-gamma1 inh – PLC-gamma1 enzyme inhibitors, primary screen, biochemical, fluorescence, purified enzyme; 1-phosphatidylinositol 4,5-bisphosphate phosphodiesterase gamma-1 (Homo sapiens), P19174; fluorogenic substrate; inhibition, % at 12.2 µM; 370,000 tested, 0.84% active; AID 720700, 2013; in the data active means inhibition above about 9.5%
ADAM10 ctr – ADAM10 inhibitors, counter-screen for ADAM17 exosite inhibitor project, biochemical, FRET, human ADAM10 | shares compounds with ADAM17 inh | 2,900 tested, 47% active | recombinant ADAM10, EDANS/DABCYL FRET peptide cleavage, 3 h | inhibition, % at 6.95 µM;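 active means mean inhibition over the triplicate runs exceeds the activity threshold set in the earlier primary screen, cut at about 20% in these data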;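 further: 0% = DMSO wells and 100% = marimastat wells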
ADAM17 confirm – ADAM17 inhibitors, hit retest, confirmation, biochemical, QFRET peptide cleavage; shares compounds with ADAM17 inh; recombinant ADAM17, EDANS/DABCYL QFRET peptide cleavage; inhibition, % at 6.95 µM; 2,900 tested, 65% active;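 active means mean inhibition across replicates above the hit cutoff set in the primary screen, cut at about 8.5% in these data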;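 further: 0% = DMSO wells and 100% = marimastat wells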
Numbers without * were called inactive; i = inactive; / = not tested or not shown. In the library only some 2.9% were active in any assay of this set; here they are far more common.

SMILES	proKLK7 act	ADAM10 inh	ADAM17 inh	PLC-beta3 inh	PLC-gamma1 inh	ADAM10 ctr	ADAM17 confirm
O=[N+]([O-])c1ccc(Nc2ccc(F)cc2)nc1	0	3	10*	-8	-4	3	5
O=C(Nc1ccccc1)C1=C[C@H](c2ccc(Br)cc2)C[C@H](OCc2ccc(CO)cc2)O1	1	18	10*	3	2	29*	24*
CC(C)(C)S(=O)N1Cc2cc(C(=O)NCC(F)(F)F)nc(-c3cccc(-c4cccc(F)c4)c3)c2[C@H]1CCO (stereo partly specified)	0	17	10*	0	3	20*	11*
Cc1cc(NC(=O)c2cccc(S(=O)(=O)N3CCOCC3)c2)no1	0	3	0	8	3	/	/
O=C(/C=C/c1ccccc1)NCCc1nc2ccccc2[nH]1	0	-6	3	-8	0	/	/
CCOC(=O)c1c(S(=O)(=O)N2CCN(C3CCCCC3)CC2)c(C)n(C)c1C	0	-14	-8	-11	-4	/	/
COc1ccc(S(=O)(=O)NCCCCCC(=O)O)cc1C(=O)O	0	-2	-3	-6	-1	/	/
CSc1ncccc1C(=O)OCC(=O)N(CC(C)C)C1CCS(=O)(=O)C1 (stereo unspecified)	0	0	-5	0	2	/	/
COc1ccc(NC(=O)C(OC(=O)c2ccc([N+](=O)[O-])o2)c2ccccc2)cc1Cl (stereo unspecified)	-1	5	9.8*	-2	-2	25*	12*
O=C(c1ccc(F)cc1)N1CCC(C(=O)N2CCN(S(=O)(=O)c3cccc(Cl)c3)CC2)CC1	0	-4	9.6*	-4	3	-7	2
COCCOC(=O)N1CCCCC1c1cc(C(=O)Nc2cccc3c2CCCC3)no1 (stereo unspecified)	1	4	2	0	1	/	/
CC(C)CCN(C)C1CCN(C(=O)NCc2ccccc2)CC1	-1	14	9	5	5	/	/
COc1cccc(-n2c(CN3CCN(c4cccc(C)c4)C(C)C3)nc3ccc([N+](=O)[O-])cc3c2=O)c1 (stereo unspecified)	1	-3	0	0	-1	/	/
COc1cc(C(C(=O)NC2CCCCC2)N(C(=O)Cc2c[nH]c3ccccc23)c2ccccc2C)cc(OC)c1OC (stereo unspecified)	0	20	9.5*	4	6	28*	16*
CCN(CC)C(=O)C1=C(C)N(Cc2ccc(C(C)(C)C)cc2)C(=O)C(CC(=O)NCCCCc2ccccc2)C1 (stereo unspecified)	0	16	9.8*	0	2	20	8
Cc1ccc(-n2nc(C)c(C3(O)C(=O)N(C)c4ccccc43)c2N)cc1 (stereo unspecified)	0	2	1	0	-1	/	/
N#Cc1c2c(c(-n3cnc4ccccc43)n3c1nc1ccccc13)CCC2	0	-10	-7	-56	-55	/	/
O=C(NCc1ccccc1Cl)c1nnc(CS(=O)(=O)c2ccccc2)o1	-1	17	11*	5	2	-2	-1
O=C(C1=C[C@@H](c2ccc(Br)cc2)C[C@@H](OCCCCO)O1)N1CCN(Cc2ccccc2)CC1	0	8	8.8*	-4	8	14	7
CCOC(=O)c1c(C)[nH]c(C(=O)OCc2ccccc2)c1C	0	13	8.8*	-8	-1	12	8.9*
CC(=O)c1cccc(-c2ccnc3c2CC(C(=O)Nc2cccc(Oc4ccccc4)c2)O3)c1 (stereo unspecified)	1	18	9.4*	-5	-2	25*	9.9*
Cc1ccc(Cn2c(C(CO)Nc3nc(-c4ccc(Cl)c([N+](=O)[O-])c4)cs3)nc3ccccc32)cc1 (stereo unspecified)	0	20	17*	6	5	16	9.7*
CCOC(=O)c1cnc2ccc(OCC)cc2c1N(C)Cc1ccccc1	-1	7	9.4*	-2	-2	24*	15*
C[C@@H]1CC=C[C@H]2[C@H]1C(=O)N(Cc1ccccc1)[C@H]2c1ccc2ccccc2c1	1	17	9.4*	5	5	10	6
Cc1cc(C)n2nc(SCc3nc4ccccc4[nH]3)nc2n1	0	-25	-2	-4	-2	/	/
SMILES	proKLK7 act	ADAM10 inh	ADAM17 inh	PLC-beta3 inh	PLC-gamma1 inh	ADAM10 ctr	ADAM17 confirm
Cc1ccc(-n2nc3c(Cl)nnc(C)c3c2C)cc1	0	-4	2	0	0	/	/
Cc1ccc(S(=O)(=O)N2CC3(O)CN(C(=O)OC(C)C)N(C(=O)OC(C)C)CC3(OC(=O)Nc3cccs3)C2)cc1 (stereo unspecified)	0	19	9.4*	2	1	31*	13*
COc1ccccc1NC(=O)c1ccc(NC(=O)COC(=O)CCC2CCCC2)cc1	0	13	9.4*	-3	-4	27*	15*
COc1ccc(C(=O)NCc2nnc(SCC(=O)c3ccccc3)n2C)cc1	0	2	-4	-3	-2	/	/
CCOC(=O)c1ccc(OC)c(OC)c1Cl	0	-7	1	-4	1	/	/
O=c1[nH]c(NCCO)nc2c1C1(CCCC1)Cc1ccccc1-2	-1	i	i	i	i	/	/
COC(=O)c1ccc(CNC(=O)COC(=O)C23CC4CC(CC(C4)C2)C3)cc1	0	10	8.7*	4	3	9	3
COc1cc(CN2CCCC(C(=O)Nc3cccc(-n4cccn4)c3)C2)ccc1F (stereo unspecified)	0	-2	3	0	0	/	/
CN1CC(c2ccccc2)C2(SC(=S)N(Cc3ccco3)C2=O)C12C(=O)Nc1ccccc12 (stereo unspecified)	0	26*	10*	0	0	37*	24*
COc1ccc(C(=O)N/N=C(\c2ccccc2)c2ccccn2)cc1	-1	2	5	3	5	/	/

Compound activity (PubChem)
